This passage reports inhibition results from ChEMBL document CHEMBL3433997, “St. Jude Leishmania screening dataset” (2016).

A word on the inhibition: it is the change of the read-out against control, counted positive when it falls.

The structures appear in SMILES notation.

The target in this experiment is Glucose transporter (Leishmania mexicana) (UniProt O61059). Description: ST_JUDE_LEISH: Cytotoxicity at 2uM final concentration against transgenic Leishmania Mexicana promastigotes LmGT2 that are glucose transport deficient and complemented with the L. Mexicana glucose transporter 2. Activity is measured by DNA content using SYBR green in vitro. In kind it is functional.
Regarding `CCc1ccc(CC(C)NCC(O)c2ccccc2)cc1` (centres undefined), the inhibition amounted to 1.94%.

Regarding `CC(C)/C(=C(/F)CN1C(=O)C(NC(=O)c2cc3ccccc3[nH]2)C(=O)N(c2ccccc2)c2ccccc21)c1ccccc1` (centres undefined), the inhibition was -1.01%.

For `FC(F)(F)c1ccc(NC(=S)N2CCC(CN3CCC(c4c[nH]c5ccccc45)CC3)CC2)cc1`, the inhibition came out at 2.98%.

In the case of `CCCCCc1cc(O)c2c(c1)OC(C)(C)c1ccncc1-2`, the inhibition was 3.5%.

As for `COC(=O)c1ccc(CC(C)NCC(O)c2cccc(I)c2)cc1` (centres undefined), the inhibition turned out to be 0.29%.

`CC[C@H]1CN2CC[C@@H]1C[C@H]2[C@H](O)c1cc(N2CCC(CO)CC2)nc2ccc(OC)cc12`: the inhibition is 2.66%.

On to `COc1cccc(O)c1CNCC(O)c1cccc(C(F)(F)F)c1` (centres undefined), for which the inhibition amounted to 0.29%.

Consider `CN(c1ccnc(Nc2ccc(CS(C)(=O)=O)cc2)n1)C1CCN(Cc2ccccc2)CC1`, for which the inhibition came to 1.21%.

Take `CN(C)c1cccc(NC(=O)N[C@H]2N=C(c3ccccc3)c3ccccc3N(CC(=O)N3CCCC3)C2=O)c1`: the inhibition was determined as 2.53%.

Take `CC[C@H]1CN2CCc3cc(OC)c(OC)cc3[C@@H]2C[C@@H]1C[C@H]1NCCc2cc(OC)c(OC)cc21`: the inhibition is 90.3%.

For the compound `CC(Cc1ccc(-c2nc3ccccc3[nH]2)cc1)NCC(O)c1cccc(C(F)(F)F)c1` (centres undefined), the inhibition is -0.37%.

Consider `CC(=O)Nc1ccc(OCCN(CC(C)C)c2ccc(C#N)c(C(F)(F)F)c2)c(Cl)c1`, for which the inhibition turned out to be 2.53%.

As for `CCCCCCCc1cc(O)c2c3c(c(=O)oc2c1)CN(C)CC3`, the inhibition was determined as 10.7%.

Regarding `OC(CNC1CCCCC1)c1ccc(Cl)c(Cl)c1` (centres undefined), the inhibition is -0.95%.

For the compound `COCC(=O)N(Cc1ccccc1-c1cccc(CNCCc2ccccc2)c1)C1CCN(Cc2ccccc2)CC1`, the inhibition amounted to 3.9%.

On to `COC(C(=O)OCCC1CCCN1C)(c1ccccc1)c1ccccc1` (centres undefined), for which the inhibition is -4.58%.

Take `CC(C)c1ccc(C=CC(=O)NC2CCC(CN3CCC(c4c[nH]c5ccccc45)CC3)CC2)cc1` (centres undefined): the inhibition came out at 2.47%.

On to `COCCNCc1cccc(-c2ccc(CN(C(=O)Nc3ccccc3)C3CCN(Cc4ccccc4)CC3)cc2)c1`, for which the inhibition came to 2.73%.

`CN(c1cc(NC(=O)c2cccs2)ccn1)C1CCN(Cc2cccc(F)c2)CC1`: the inhibition came out at 5.71%.

As to `Cc1nc(-c2ccc(-c3ccc(C(=O)Nc4ccc5c(c4)C4(CCNCC4)CO5)cc3)c(C)c2)no1`, the inhibition was 1.93%.

For `CC[C@H]1CN2CC[C@@H]1C[C@H]2[C@H](O)c1cc(N2CCC(C)CC2)nc2ccc(OC)cc12`, the inhibition stood at 5.06%.

In the case of `CC1(C)N=C(N)N=C(N)N1c1ccc([N+](=O)[O-])cc1`, the inhibition turned out to be 7.22%.

For the compound `COc1ccc2[nH]cc(C3CC4CCC(C3)N4CCC3CCN(C(=O)/C=C/c4ccc(Cl)c(Cl)c4)CC3)c2c1` (centres undefined), the inhibition stood at 0.71%.

Take `Cn1c(C2CC3CCC(C2)N3CC2CCC(NC(=O)/C=C/c3ccc(Cl)c(Cl)c3)CC2)nc2ccccc21` (centres undefined): the inhibition was determined as 2.69%.
